# A number with no mark means an inactive call.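 Rule for the calls, unless noted: active = cell viability at or below a set limit in both duplicate runs, the limit being the all-compound median minus 4 SD (cut at about 23% in these data, passing the limit was not always enough); inconclusive = no clear call, values can overlap the other calls; inactive = the rest.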 Records with an inconclusive call do not appear.
# Assay: viability gain of MRP-1-high H69AR cells under doxorubicin, pilot screen, MRP-1 activator project, CellTiter-Glo, duplicate (AID 807;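 active = viability increase at or above a cutoff of the median across tested compounds plus 3 SD, cut at about 8.5% in these data, passing the limit was not always enough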;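 note: compound pretreatment 18-22 h then 72 h combined with doxorubicin; 0% = doxorubicin alone and 100% = vehicle without doxorubicin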)
# Details: H69AR viability with doxorubicin, CellTiter-Glo luminescence; at 10 µM; stronger effect = higher value
row,SMILES,viability increase
1,Cc1cccc(NC(=O)c2ccc(S(=O)(=O)N(C)C)cc2)c1,-3.61%
2,COCCCNC(=O)c1cc2c(-c3ccc(Cl)cc3)nn(C)c2s1,-6.69%
3,Cc1ccc(-c2nnc3n2N=C(c2ccccc2)CS3)cc1,-0.74%
4,COCCOC(=O)c1[nH]c2c(c1C)C(=O)CC(c1cc(OC)ccc1OC)C2 (stereo not drawn),-6.01%
5,COc1ccc(OC)c(C2C(C(N)=O)=C(C)Nc3nc(CCCO)nn32)c1 (stereo not drawn),0.09%
6,CCOC(=O)Nc1ccc2ncn(C)c(=O)c2c1,-5.77%
7,Cc1cc2c3nonc3ccc2n1-c1ccccc1,-2.59%
8,O=C(Nc1ccc(F)cc1)C1CCC(N2C(=O)c3ccccc3C2=O)CC1 (stereo not drawn),-7.05%
9,CCOc1ccc(-n2c(Cc3cc(=O)[nH]c(=O)[nH]3)nnc2SC(C)C(=O)OC)cc1 (stereo not drawn),0.2%
10,Cn1cccc1Cc1nnc(SCC(=O)N2CCCCCC2)n1-c1ccc(F)cc1,-1.67%
11,Cc1occc1C(=O)NCc1cccs1,-1.27%
12,CCC(C)(C(=O)NC1CCCCC1)N(Cc1ccco1)C(=O)CC1NC(=O)NC1=O (stereo not drawn),-3.95%
13,CCCCOC(=O)Cc1c(O)c2ccccc2[nH]c1=O,-1.82%
14,CCCC(=O)N=c1sc2cccc(F)c2n1C,-2.75%
15,Cc1ccc(N2CCN(c3cc(C)nc4nc(C)nn34)CC2)c(C)c1,-2.76%
16,CC(C)CCOc1cccc(C2c3c(oc4ccccc4c3=O)C(=O)N2CCCN2CCOCC2)c1 (stereo not drawn),-4.89%
17,O=C1N=C(N2CCOCC2)SC1=C1CCCCC1,-2.09%
18,CCOC(=O)N1CCC(N2CC34C=CC(O3)C(C(=O)Nc3ccc(F)cc3)C4C2=O)CC1 (stereo not drawn),1.43%
19,COC(=O)/C=C/S(=O)(=O)c1ccc(NC(C)=O)cc1,-8.44%
20,Cc1ccc(C)c(NC(=O)CS(=O)(=O)c2cn(C)c3ccccc23)c1,-0.69%
21,CCOC(=O)C1C(C)N=C2SCC(=O)N2C1c1cccc(Br)c1 (stereo not drawn),-0.84%
22,CCOc1ccc(NC(=O)c2cnc3scc(C)n3c2=O)cc1,-1.16%
23,COC(=O)c1ccc(N=c2sc(C(=O)OC)cc(=O)n2C)cc1,-5.93%

# Assay: growth suppression of beta-catenin knockout HCT116, pilot screen, human colon tumor cells (AID 823);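 note: 0% = wells killed by 20 µM Hyamine and 100% = untreated DMSO cell wells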
# Details: CellTiter-Glo, 60 h, at 10 µM, stronger effect = lower value
row,SMILES,viability
1,O=C(O)CCCC(=O)Nc1c(F)c(F)c(F)c(F)c1F,90.4%
2,O=C1CC(NCc2ccc3c(c2)OCO3)C(=O)N1CCc1ccccc1 (stereo not drawn),102%
3,O=S(=O)(NC1CCCCC1)c1ccc(Br)cc1,89.3%
4,CCn1c2ccccc2c2nnc(SCC(=O)c3ccccc3)nc21,94.8%
5,COc1ccccc1C1NC(=O)NC(C)=C1C(=O)Nc1cccc(C)c1C (stereo not drawn),105%
6,CCOC(=O)c1[nH]c(C)c(C(=O)OCC)c1C,105%
7,Cc1ccc2c(c1)C(c1ccccc1)N(C(=O)c1ccc(Br)o1)CC(=O)N2 (stereo not drawn),76.4%
8,CCSC1=C(C#N)C(c2ccc(F)cc2)CC(=O)N1 (stereo not drawn),93.4%
9,O/N=C1/CCc2cccc3cccc1c23,96.1%
10,COc1ccc(OCc2nnc(SCC(=O)O)n2N)cc1,106%
11,Cc1noc(NS(=O)(=O)c2ccc(N3Cc4ccccc4C3=O)cc2)c1C,102%
12,Cc1cc(C)c(OCC(=O)Nc2cccc(NC(=O)c3ccco3)c2)c(Br)c1,56.1%
13,O=C(Cn1cc2c(n1)CCCC2)Nc1ccccc1Br,95.7%
14,CCCC(=O)C1=C(O)C(C(=O)OC)C(C)(C)CC1=Nc1ccccc1 (stereo not drawn),91.2%
15,O=C(CCCN1C(=O)CSc2ncccc21)N1CCN(Cc2ccccc2)CC1,92.4%
16,CCOC(=O)c1c(C)c(C(=O)O)n(C)c1C,99.5%
17,CCOc1ccc(C2CC(c3cccc(C)c3)n3nc(N)nc3N2)cc1 (stereo not drawn),91.7%
18,Cc1cccc(NC(=O)c2ccc(S(=O)(=O)N(C)C)cc2)c1,106%
19,COCCCNC(=O)c1cc2c(-c3ccc(Cl)cc3)nn(C)c2s1,82.9%
20,Cc1ccc(-c2nnc3n2N=C(c2ccccc2)CS3)cc1,97.7%

row,SMILES,viability
1,COCCOC(=O)c1[nH]c2c(c1C)C(=O)CC(c1cc(OC)ccc1OC)C2 (stereo not drawn),38.6%
2,COc1ccc(OC)c(C2C(C(N)=O)=C(C)Nc3nc(CCCO)nn32)c1 (stereo not drawn),97.3%
3,CCOC(=O)Nc1ccc2ncn(C)c(=O)c2c1,101%
4,Cc1cc2c3nonc3ccc2n1-c1ccccc1,83%
5,O=C(Nc1ccc(F)cc1)C1CCC(N2C(=O)c3ccccc3C2=O)CC1 (stereo not drawn),86.3%
6,CCOc1ccc(-n2c(Cc3cc(=O)[nH]c(=O)[nH]3)nnc2SC(C)C(=O)OC)cc1 (stereo not drawn),101%
7,Cn1cccc1Cc1nnc(SCC(=O)N2CCCCCC2)n1-c1ccc(F)cc1,84%
8,Cc1occc1C(=O)NCc1cccs1,91%
9,CCC(C)(C(=O)NC1CCCCC1)N(Cc1ccco1)C(=O)CC1NC(=O)NC1=O (stereo not drawn),97%
10,CCCCOC(=O)Cc1c(O)c2ccccc2[nH]c1=O,102%
11,CCCC(=O)N=c1sc2cccc(F)c2n1C,99%
12,Cc1ccc(N2CCN(c3cc(C)nc4nc(C)nn34)CC2)c(C)c1,83.3%
13,CC(C)CCOc1cccc(C2c3c(oc4ccccc4c3=O)C(=O)N2CCCN2CCOCC2)c1 (stereo not drawn),87.9%
14,O=C1N=C(N2CCOCC2)SC1=C1CCCCC1,98%
15,CCOC(=O)N1CCC(N2CC34C=CC(O3)C(C(=O)Nc3ccc(F)cc3)C4C2=O)CC1 (stereo not drawn),105%
16,COC(=O)/C=C/S(=O)(=O)c1ccc(NC(C)=O)cc1,88.3%
17,Cc1ccc(C)c(NC(=O)CS(=O)(=O)c2cn(C)c3ccccc23)c1,103%
18,CCOC(=O)C1C(C)N=C2SCC(=O)N2C1c1cccc(Br)c1 (stereo not drawn),86.4%
19,CCOc1ccc(NC(=O)c2cnc3scc(C)n3c2=O)cc1,101%
20,COC(=O)c1ccc(N=c2sc(C(=O)OC)cc(=O)n2C)cc1,71.2%

# Reference: PubChem BioAssay
